This note sets out measurements from PubChem BioAssay (NCATS).

Assay [1] concerns the target Glutathione peroxidase 1 (Homo sapiens) (UniProt P07203). Briefly: Primary qHTS Assay for Inhibitors of Recombinant Selenoprotein Glutathione Peroxidase 1 (GPX1) (AID 1845191). Further: nearly all actives have a fitted effect of over 65% in size. The gist of the method: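 Recombinant GPX1 (10 nM final) was preincubated with compound for 30 min at room temperature, then reacted with 1 mM GSH, 0.5 mM CHP, 0.5 mM NADPH and 100 nM glutathione reductase; NADPH fluorescence (340/450 nm) was read at 0 and 15 min.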
For orientation: In qHTS, concentration-response curves come from the screen itself.

In assay [2] the target is Phospholipid hydroperoxide glutathione peroxidase GPX4 (Homo sapiens) (UniProt P36969). Put plainly: Primary qHTS Assay for Inhibitors of Recombinant Selenoprotein Glutathione Peroxidase 4 (GPX4) (AID 1845192). Further: nearly all actives have a fitted effect of over 65% in size. The gist of the method: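 GR-coupled readout: 100 nM GR, 1 mM GSH, 0.5 mM NADPH; NADPH fluorescence (ex 340/em 450 nm) read at t=0 and after 15 min RT. GPX4 200 nM, preincubated 30 min with compound; substrate 0.5 mM CHP.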
Chain of Phospholipid hydroperoxide glutathione peroxidase GPX4 (Homo sapiens) (P36969 whole entry, looked up): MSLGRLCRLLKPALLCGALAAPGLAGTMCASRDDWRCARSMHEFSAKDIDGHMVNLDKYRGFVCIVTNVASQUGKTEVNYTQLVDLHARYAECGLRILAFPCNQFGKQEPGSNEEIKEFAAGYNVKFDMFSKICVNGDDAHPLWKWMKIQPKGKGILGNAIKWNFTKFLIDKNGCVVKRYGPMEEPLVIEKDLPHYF

The target of assay [3] is Luciferin 4-monooxygenase (Photinus pyralis) (UniProt P08659). Briefly: Primary firefly luciferase (FLuc) qHTS assay for identification of artifact compounds. (AID 1845220). Further: nearly all actives have a fitted effect of over 60% in size. The procedure, abridged: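 qHTS, 15 min compound preincubation with substrate (10 uM luciferin, 10 uM ATP) at RT, then 10 nM FLuc; 5 min; luminescence; % inhibition vs no-enzyme/DMSO controls, 4-parameter Hill fit.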

Assay [4] is described as follows: Primary fluorescence-based thiol-reactive (MSTI) qHTS assay for identification of artifact compounds. (AID 1845221). Further: nearly all actives have a fitted effect of over 65% in size. Further: potency means the concentration at half of the fitted maximal effect. The gist of the method:
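Reactivity toward the thiol probe MSTI (4 uM) is scored by fluorescence at Ex/Em 525/598 nm after 1 h at room temperature. Acetyl-MSTI and MSTI define the activity scale.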

Assay [5] has as its system Nanoluciferase (engineered Oplophorus gracilirostris luciferase). Put plainly: Primary Nanoluciferase (NLuc) qHTS assay for identification of artifact compounds. (AID 1845222). Further: series mostly up to about 54 µM. The procedure, abridged:
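Luminescence read-out of secreted NLuc in S16 cell conditioned medium (1:55); compounds tested with 15 min RT preincubation, then Nano-Glo substrate 1:100, 5 min. % inhibition vs no-enzyme and DMSO controls, 4-parameter Hill fit.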

Assay [6] can be described thus: Primary redox qHTS assay for identification of artifact compounds. (AID 1845223). The procedure, abridged:
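Amplex Red (25 uM) and HRP (250 mU/mL) in HBSS, with compounds for 15 min, then 250 uM DTT for 30 min, room temperature, dark. Fluorescence 525/598 nm read; normalized to DMSO and 10 uM DA3003; Hill fit.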

Values without a mark were called inactive. Records with an inconclusive call do not appear. Activity calls are given as the source filed them. The call rests on the fitted dose curve; in most records, active means well fitted curve in the direction sought with a large enough effect; inconclusive means small, poorly fitted or top-dose-only effect, or another doubt; inactive means no such curve, though single readings can be large; an effect the other way counts as inactive or inconclusive.

Chain of Glutathione peroxidase 1 (Homo sapiens) (P07203 whole entry, looked up): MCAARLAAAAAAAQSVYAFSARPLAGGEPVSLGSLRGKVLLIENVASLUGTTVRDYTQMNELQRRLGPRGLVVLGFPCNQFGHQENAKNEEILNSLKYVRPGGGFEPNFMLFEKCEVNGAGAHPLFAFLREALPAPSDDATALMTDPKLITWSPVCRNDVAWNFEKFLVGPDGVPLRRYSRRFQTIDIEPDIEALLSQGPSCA

Take `CC1=C2CC(C)(C)CC2C(O)C2=C(C1)C(=O)OC2O` (stereo unspecified): the Potency result in assay [1], in assay [2], in assay [3], in assay [4], in assay [5] and in assay [6] was “inactive” each time.
Regarding `COc1c(C)c(OCC=C(C)C)cc2c1COC2=O`, the Potency entry in assay [1], in assay [2], in assay [3], in assay [4], in assay [5] and in assay [6] was “inactive” in each case.
For `CCC(C)(C)C1CCc2c(sc(NC(=O)c3ccc(Br)cc3)c2C#N)C1` (stereo unspecified), the Potency result in assay [1], in assay [2], in assay [3], in assay [4], in assay [5] and in assay [6] was “inactive” in each case.
With `COc1cc(O)cc2c1C(=O)OC(C)C2` (stereo unspecified), the Potency result in assay [1], in assay [2], in assay [3], in assay [4], in assay [5] and in assay [6] was “inactive” throughout.
On to `N#CN1CCC[C@@H](n2nc(-c3ccc(Oc4ccc(F)cc4F)cc3)c(C(N)=O)c2N)C1`, for which the Potency result in assay [1], in assay [2], in assay [3], in assay [4], in assay [5] and in assay [6] was “inactive” in each case.
As to `C/C(=C\CCC1(C)C2CC3C(C2)C31C)C(=O)O` (stereo unspecified), the Potency result in assay [1], in assay [2], in assay [3], in assay [4], in assay [5] and in assay [6] was “inactive” in each case.
Turning to `O=C(/C=C/c1ccc(O)cc1)O[C@H]1[C@H](OC2CCCCC2O)O[C@H](CO)[C@@H](O)[C@@H]1O` (stereo partly specified), the Potency result in assay [1], in assay [2], in assay [3], in assay [5] and in assay [6] was “inactive” throughout. The Potency in assay [4] was 4.12 µM (active).
For the compound `CC(C)c1ccc2c(c1)[C@H](O)CC1[C@@](C)(C(=O)O)CCC[C@]21C` (stereo partly specified), the Potency entry in assay [1], in assay [2], in assay [3], in assay [4], in assay [5] and in assay [6] was “inactive” in each case.
In the case of `COc1cc(C(=O)OC[C@H]2O[C@@H](OC(C)(C)C(=O)O)[C@H](O)[C@@H](O)[C@@H]2O)cc(OC)c1O`, the Potency result in assay [1], in assay [2], in assay [3], in assay [4], in assay [5] and in assay [6] was “inactive” throughout.
Consider `OC[C@H]1O[C@@H](OCc2ccccc2)[C@H](O)[C@@H](O)[C@@H]1O`, for which the Potency entry in assay [1], in assay [2], in assay [3], in assay [5] and in assay [6] was “inactive” in each case. Besides, the Potency in assay [4] is 5.32 µM (active).
Regarding `CCC(C)C(=O)OC[C@H]1O[C@H](O[C@H]2O[C@H](CO)[C@@H](O)[C@H](O)[C@H]2O)[C@H](O)[C@@H](O)[C@@H]1O` (stereo partly specified), the Potency result in assay [1], in assay [2], in assay [3], in assay [4], in assay [5] and in assay [6] was “inactive” each time.
`C/C=C(/C)C(=O)O[C@@H]1C[C@@H](OC(=O)/C(C)=C\C)[C@@]2(C)C3C(=O)C=C(C)C2C3C1(C)C`: the Potency result in assay [1], in assay [2], in assay [3], in assay [4], in assay [5] and in assay [6] was “inactive” each time.
Regarding `CC(C)(O)C1CC=C(C(=O)OC[C@H]2O[C@@H](OC(=O)C3=CCC(C(C)(C)O)CC3)[C@H](O)[C@@H](O)[C@@H]2O)CC1` (stereo partly specified), the Potency entry in assay [1], in assay [2], in assay [3], in assay [5] and in assay [6] was “inactive” in each case. Besides, the Potency in assay [4] is 4.12 µM (active).
With `CC(C)c1ccc2c(c1)C(=O)CC1C(C)(C(=O)O)CCCC21C` (stereo unspecified), the Potency entry in assay [1], in assay [2], in assay [3], in assay [4], in assay [5] and in assay [6] was “inactive” each time.
With `C=CCC1=C[C@]2(OC)[C@H](C)[C@@H](c3ccc(OC)c(OC)c3)O[C@]2(OC)CC1=O`, the Potency result in assay [1], in assay [2], in assay [3], in assay [4], in assay [5] and in assay [6] was “inactive” each time.
On to `CC1(C)CC[C@]2(C(=O)O)CC[C@]3(C)C(=CCC4[C@@]5(C)C[C@@H](O)[C@H](O)[C@@](C)(CO)C5CC[C@]43C)C2C1` (stereo partly specified), for which the Potency entry in assay [1], in assay [2], in assay [3], in assay [4], in assay [5] and in assay [6] was “inactive” in each case.
With `C=CC1(C)CC2CCC3C(C)(C(=O)O)CCCC3(C)C2=CC1=O` (stereo unspecified), the Potency result in assay [1], in assay [2], in assay [3], in assay [4], in assay [5] and in assay [6] was “inactive” throughout.
Take `CC(=O)NC1CC(=O)C23C(=O)NC(Cc4c[nH]c5ccccc45)C2C(C)=C(C)C(O)C3/C=C/CC(C)/C=C(/C)C(O)C1O` (stereo unspecified): the Potency entry in assay [1], in assay [2], in assay [3], in assay [4], in assay [5] and in assay [6] was “inactive” each time.
Consider `C=C1CC2C3(C)C=CC(=O)OC(C)(C)C3CC(OC(C)=O)C2(C)C2C(=O)OC(C)C(=O)C12C` (stereo unspecified), for which the Potency entry in assay [1], in assay [2], in assay [3], in assay [4], in assay [5] and in assay [6] was “inactive” in each case.
Take `Fc1cccc(CN(C2=NCCN2)c2c(Cl)cccc2Cl)c1`: the Potency entry in assay [1], in assay [2], in assay [3], in assay [4], in assay [5] and in assay [6] was “inactive” in each case.
`Cc1nc2cc(-c3cc(F)cc(C#N)c3)ccc2s1`: the Potency entry in assay [1], in assay [2], in assay [3], in assay [4], in assay [5] and in assay [6] was “inactive” in each case.
